SMILES strings stand for the structures. Results filed as inconclusive are left out. Entries that show only a call come without a potency. Calls of active or inactive are those of the source. Calls follow the shape of the dose curve; as a rule, active = well fitted inhibition curve with a large enough effect; inconclusive = small, poorly fitted or top-dose-only effect; inactive = no such curve, though single readings can be large or run the other way.

Potency and activity change, negative = inhibition data for 15 compounds are collected here from PubChem BioAssay (NCATS).

This assay deals with Rap guanine nucleotide exchange factor 3 (Homo sapiens) (UniProt O95398). Kind of assay: Counterscreen qHTS for antagonist of cAMP-regulated guanine nucleotide exchange factor 3 (EPAC1) (AID 1645888).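 Also: fluorescence loss as bound BODIPY-GDP is released from Rap1B.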 Particulars: Rap1B-BODIPY-GDP nucleotide exchange, fluorescence; series mostly up to 154 µM. An outline of the steps: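 Rap1B–BODIPY-GDP (250 nM) with 50 uM GDP; compounds pin-transferred to 9.74 nM–152 uM final (activator) or from 7.32 nM upwards (inhibitor). Fluorescence Ex/Em 480/540 nm read at 5 and 30 min, then after adding cAMP or buffer, at room temperature.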
Rap guanine nucleotide exchange factor 3 (Homo sapiens), sequence (O95398 whole entry, looked up): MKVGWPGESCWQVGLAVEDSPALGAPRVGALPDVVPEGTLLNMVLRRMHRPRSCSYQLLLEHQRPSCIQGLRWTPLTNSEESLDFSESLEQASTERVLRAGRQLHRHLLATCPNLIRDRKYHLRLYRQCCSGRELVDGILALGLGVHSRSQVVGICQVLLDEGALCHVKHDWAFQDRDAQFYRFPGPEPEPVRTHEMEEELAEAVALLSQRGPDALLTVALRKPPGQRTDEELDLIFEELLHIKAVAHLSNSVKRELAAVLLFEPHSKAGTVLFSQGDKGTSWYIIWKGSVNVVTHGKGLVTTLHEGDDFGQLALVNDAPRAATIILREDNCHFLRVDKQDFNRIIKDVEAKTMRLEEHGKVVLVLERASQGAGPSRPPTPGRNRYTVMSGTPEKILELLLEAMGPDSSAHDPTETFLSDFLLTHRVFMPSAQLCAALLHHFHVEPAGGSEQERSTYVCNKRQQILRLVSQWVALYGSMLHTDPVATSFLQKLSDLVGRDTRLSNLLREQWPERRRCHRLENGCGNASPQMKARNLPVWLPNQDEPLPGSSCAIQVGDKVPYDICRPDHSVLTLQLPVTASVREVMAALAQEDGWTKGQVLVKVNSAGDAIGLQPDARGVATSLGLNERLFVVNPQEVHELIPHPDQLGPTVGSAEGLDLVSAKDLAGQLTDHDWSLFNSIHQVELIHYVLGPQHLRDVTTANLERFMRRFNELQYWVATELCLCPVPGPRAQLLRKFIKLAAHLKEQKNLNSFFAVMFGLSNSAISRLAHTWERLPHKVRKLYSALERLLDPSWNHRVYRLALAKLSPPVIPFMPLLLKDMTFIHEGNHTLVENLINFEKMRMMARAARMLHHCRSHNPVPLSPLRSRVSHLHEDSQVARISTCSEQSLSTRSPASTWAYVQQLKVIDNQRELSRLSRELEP
For `Cc1cc(NC2=CC(=O)C(=O)c3ccccc32)no1`, the Potency entry was “inactive”. `Cc1cc(C)c(Cn2cnc3ccccc32)c(C)c1`: the Potency result was “inactive”. Consider `CCN1CCN(c2ccc(S(=O)(=O)N3CCCCC3)cc2NC(=O)c2ccc([N+](=O)[O-])s2)CC1`, for which the Potency entry is “inactive”. In the case of `Nc1ccc(S(=O)(=O)Nc2nccs2)cc1N=Nc1ccccc1[N+](=O)[O-]`, the activity change, negative = inhibition was -16% [at 30.8 µM] (inactive). As for `Cc1cc(NC(=O)CS(=O)(=O)c2cn(Cc3cccc(Br)c3)c3ccccc23)no1`, the Potency result was “inactive”. `O=C(O)c1ccc(N=N/C(=N\Nc2ccc(C(=O)O)cc2)c2ccccc2)cc1`: the activity change, negative = inhibition was -1.23% [at 30.8 µM] (inactive). `COc1ccc(CCN2C(=O)CSC2=Nc2ccc(C(C)C)cc2)cc1OC`: the Potency entry is “inactive”. Consider `CC(=O)C1=CCC(c2ccccc2Cl)N(S(=O)(=O)c2ccc(C)cc2)C1` (stereo not given), for which the Potency entry was “inactive”. Take `CCOC(=O)C1=C(C)N=c2s/c(=C/c3ccc(OCC(=O)O)cc3)c(=O)n2C1c1ccc(F)cc1` (stereo not given): the Potency result was “inactive”. Consider `CN(C)c1ccc(-c2[nH][nH]c(=O)c2NC(=O)c2ccc3ccccc3n2)cc1`, for which the Potency entry was “inactive”. For the compound `CC(C)n1nccc1N(Cc1ccc(Cl)cc1)S(=O)(=O)c1ccccc1`, the Potency result was “inactive”.

Consider `Cc1ccc(S(=O)(=O)/N=C2\C=C(NS(=O)(=O)c3ccccc3)C(=O)c3ccccc32)c(C)c1`, for which the activity change, negative = inhibition was -5.99% [at 30.8 µM] (inactive).

Turning to `CCN(CC1COc2ccccc2O1)C(=O)CN1C(=O)NC(C)(c2ccc(C)cc2)C1=O` (stereo not given), the Potency result is “inactive”. Same read-out and setting: next, `CCCCN(CCCC)C1=Nc2ccccc2N/C1=C(/C#N)C(=O)OCC`: “inactive”; `Cc1ccc(/C=C2/SC(=S)N(c3ccc(S(=O)(=O)Nc4nccs4)cc3)C2=O)cc1`: “inactive”.
